Data on one compound can be found in PubChem BioAssay (Tox21).

Structures are written as SMILES. Records with an inconclusive call do not appear. Activity calls are given as the source filed them. The call rests on the fitted dose curve; in most records, active means well fitted inhibition curve with a large enough effect in the signal ratio in the repeat runs (not every such curve was filed as active); inconclusive means weak or mixed curves; inactive means flat fitted curve, though single readings scatter; the % refers to the signal ratio.
Potency means the concentration at half of the fitted maximal effect.

This assay in a line: qHTS assay to identify small molecule antagonists of the TGF-beta/Smad signaling pathway (AID 1346924). The note with it: SBE-bla HEK293T, TGF-beta/Smad reporter, beta-lactamase ratio. The text has this: U.S. Tox21 Program National Center for Advancing Translational Sciences [NCATS] NIH Chemical Genomics Center [NCGC] U.S. Environmental Protection Agency [EPA] National Institutes of Environmental Health Sciences [NIEHS] National Toxicology Program [NTP] U.S. Food and Drug Administration [FDA] Tox21 Assay Overview: Transforming growth factor beta (TGF-beta) superfamily consists of a large number of structurally related dimeric proteins that act as hormones or local mediators in regulating a wide range of biological functions. This superfamily includes TGF-betas themselves, the bone morphogenetic proteins (BMPs) and the activins. These ligands induce oligomerization of serine/threonine receptor kinases and phosphorylate the cytoplasmic signaling molecules of Smad protein family. CellSensor SBE-bla HEK 293T cell line (Life Technologies, Carlsbad, CA), responsive to TGF-beta was used to screen Tox21 10K compound library for identification of agonists/antagonists of the Smad signaling pathway. […]
Tox21 Assay Protocol Summary: SBE-bla HEK 293T cells were dispensed at 4,000/well in 5 uL of assay medium into black wall/clear-bottom 1536-well plates using a Multidrop Combi (ThermoFisher Scientific, Waltham, MA) dispenser. […] Fluorescence intensity (405 nm excitation, 460 nm and 530 nm emissions) was measured using an Envision plate reader (PerkinElmer, Shelton, CT).
In general terms: In qHTS, concentration-response curves come from the screen itself.
In the case of `CCCCCCCCCCCC[N+](C)(C)CCOc1ccccc1`, the Potency was 50.9 µM (active).
